Test results as given in ChEMBL document CHEMBL1961873, “Compounds: GSK PKIS; Assays: Nanosyn kinase panel” (2012).

Tests used:
[1] = biological target: Tyrosine-protein kinase CSK (Homo sapiens) (UniProt P41240); conditions: at 1 µM;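 also: each value is an averaged inhibition reading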
[2] = biological target: T1, Discoidin domain-containing receptor 2 (Homo sapiens) (UniProt Q16832); conditions: at 0.1 µM
T1 sequence (whole entry): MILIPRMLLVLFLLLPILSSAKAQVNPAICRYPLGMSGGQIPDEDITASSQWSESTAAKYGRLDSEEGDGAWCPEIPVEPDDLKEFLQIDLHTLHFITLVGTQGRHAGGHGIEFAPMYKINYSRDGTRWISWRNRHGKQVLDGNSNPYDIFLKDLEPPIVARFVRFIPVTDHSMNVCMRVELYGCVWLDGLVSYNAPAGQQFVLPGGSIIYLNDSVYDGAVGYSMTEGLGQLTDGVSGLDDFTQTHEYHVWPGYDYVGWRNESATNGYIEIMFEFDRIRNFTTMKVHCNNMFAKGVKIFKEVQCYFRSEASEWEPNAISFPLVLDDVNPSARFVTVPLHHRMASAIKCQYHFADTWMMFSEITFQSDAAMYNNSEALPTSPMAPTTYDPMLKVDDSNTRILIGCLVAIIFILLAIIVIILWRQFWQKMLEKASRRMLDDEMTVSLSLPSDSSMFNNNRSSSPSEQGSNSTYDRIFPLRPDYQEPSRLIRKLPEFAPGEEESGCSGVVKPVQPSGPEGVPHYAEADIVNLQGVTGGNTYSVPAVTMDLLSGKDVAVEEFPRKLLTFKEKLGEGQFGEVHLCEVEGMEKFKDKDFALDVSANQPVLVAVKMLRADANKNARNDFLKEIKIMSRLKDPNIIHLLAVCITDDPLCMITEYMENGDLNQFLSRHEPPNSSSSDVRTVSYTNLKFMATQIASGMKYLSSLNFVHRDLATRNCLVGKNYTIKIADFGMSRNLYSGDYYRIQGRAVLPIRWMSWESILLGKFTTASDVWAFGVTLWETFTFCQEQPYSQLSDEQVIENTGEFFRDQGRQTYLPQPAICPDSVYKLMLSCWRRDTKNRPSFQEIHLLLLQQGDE

[3] = biological target: T1, Discoidin domain-containing receptor 2 (Homo sapiens); conditions: at 1 µM
[4] = biological target: Epidermal growth factor receptor (Homo sapiens) (UniProt P00533); conditions: at 0.1 µM
[5] = biological target: Epidermal growth factor receptor (Homo sapiens) (UniProt P00533); conditions: at 1 µM
[6] = tested on: Epidermal growth factor receptor (Homo sapiens), P00533 [L858R]; conditions: at 0.1 µM
[7] = tested on: Epidermal growth factor receptor (Homo sapiens), P00533 [L858R]; conditions: at 1 µM
[8] = tested on: Epidermal growth factor receptor (Homo sapiens), P00533 [L861Q]; conditions: at 0.1 µM
[9] = tested on: Epidermal growth factor receptor (Homo sapiens), P00533 [L861Q]; conditions: at 1 µM
[10] = tested on: Epidermal growth factor receptor (Homo sapiens), P00533 [T790M]; conditions: at 0.1 µM
Chain of Epidermal growth factor receptor (Homo sapiens), P00533 [T790M] (P00533 whole entry T790M): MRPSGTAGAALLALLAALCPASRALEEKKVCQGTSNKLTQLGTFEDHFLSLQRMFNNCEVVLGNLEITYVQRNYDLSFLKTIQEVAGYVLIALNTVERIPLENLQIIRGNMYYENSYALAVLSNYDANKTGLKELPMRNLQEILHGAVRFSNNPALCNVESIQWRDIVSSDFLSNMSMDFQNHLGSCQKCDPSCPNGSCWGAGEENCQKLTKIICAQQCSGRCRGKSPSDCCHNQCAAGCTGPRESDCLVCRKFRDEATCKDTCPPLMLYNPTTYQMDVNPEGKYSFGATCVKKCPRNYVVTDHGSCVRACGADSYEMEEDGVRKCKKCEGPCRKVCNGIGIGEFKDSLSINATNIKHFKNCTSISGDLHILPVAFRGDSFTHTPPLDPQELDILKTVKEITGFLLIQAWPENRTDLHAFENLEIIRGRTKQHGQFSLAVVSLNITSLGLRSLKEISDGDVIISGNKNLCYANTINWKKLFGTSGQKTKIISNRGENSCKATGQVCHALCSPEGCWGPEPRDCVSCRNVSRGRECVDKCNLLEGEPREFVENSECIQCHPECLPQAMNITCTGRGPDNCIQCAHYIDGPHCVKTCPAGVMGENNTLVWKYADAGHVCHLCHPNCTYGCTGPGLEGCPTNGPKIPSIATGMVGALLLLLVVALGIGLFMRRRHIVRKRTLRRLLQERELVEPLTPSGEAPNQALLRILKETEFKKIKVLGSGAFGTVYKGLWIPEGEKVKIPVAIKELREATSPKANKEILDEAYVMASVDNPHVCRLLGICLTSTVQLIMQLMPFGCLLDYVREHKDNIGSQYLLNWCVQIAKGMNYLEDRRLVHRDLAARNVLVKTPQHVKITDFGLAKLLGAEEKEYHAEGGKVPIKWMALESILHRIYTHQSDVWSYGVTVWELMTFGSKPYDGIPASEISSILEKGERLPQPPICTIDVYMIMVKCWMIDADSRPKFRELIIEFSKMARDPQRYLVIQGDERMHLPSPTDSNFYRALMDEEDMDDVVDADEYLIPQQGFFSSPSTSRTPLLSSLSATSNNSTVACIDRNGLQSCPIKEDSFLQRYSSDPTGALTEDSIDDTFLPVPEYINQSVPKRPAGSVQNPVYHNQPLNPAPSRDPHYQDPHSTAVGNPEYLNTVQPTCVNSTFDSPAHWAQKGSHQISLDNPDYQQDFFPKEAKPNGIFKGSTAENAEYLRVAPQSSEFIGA

Chain of Epidermal growth factor receptor (Homo sapiens), P00533 [L858R] (P00533 whole entry L858R): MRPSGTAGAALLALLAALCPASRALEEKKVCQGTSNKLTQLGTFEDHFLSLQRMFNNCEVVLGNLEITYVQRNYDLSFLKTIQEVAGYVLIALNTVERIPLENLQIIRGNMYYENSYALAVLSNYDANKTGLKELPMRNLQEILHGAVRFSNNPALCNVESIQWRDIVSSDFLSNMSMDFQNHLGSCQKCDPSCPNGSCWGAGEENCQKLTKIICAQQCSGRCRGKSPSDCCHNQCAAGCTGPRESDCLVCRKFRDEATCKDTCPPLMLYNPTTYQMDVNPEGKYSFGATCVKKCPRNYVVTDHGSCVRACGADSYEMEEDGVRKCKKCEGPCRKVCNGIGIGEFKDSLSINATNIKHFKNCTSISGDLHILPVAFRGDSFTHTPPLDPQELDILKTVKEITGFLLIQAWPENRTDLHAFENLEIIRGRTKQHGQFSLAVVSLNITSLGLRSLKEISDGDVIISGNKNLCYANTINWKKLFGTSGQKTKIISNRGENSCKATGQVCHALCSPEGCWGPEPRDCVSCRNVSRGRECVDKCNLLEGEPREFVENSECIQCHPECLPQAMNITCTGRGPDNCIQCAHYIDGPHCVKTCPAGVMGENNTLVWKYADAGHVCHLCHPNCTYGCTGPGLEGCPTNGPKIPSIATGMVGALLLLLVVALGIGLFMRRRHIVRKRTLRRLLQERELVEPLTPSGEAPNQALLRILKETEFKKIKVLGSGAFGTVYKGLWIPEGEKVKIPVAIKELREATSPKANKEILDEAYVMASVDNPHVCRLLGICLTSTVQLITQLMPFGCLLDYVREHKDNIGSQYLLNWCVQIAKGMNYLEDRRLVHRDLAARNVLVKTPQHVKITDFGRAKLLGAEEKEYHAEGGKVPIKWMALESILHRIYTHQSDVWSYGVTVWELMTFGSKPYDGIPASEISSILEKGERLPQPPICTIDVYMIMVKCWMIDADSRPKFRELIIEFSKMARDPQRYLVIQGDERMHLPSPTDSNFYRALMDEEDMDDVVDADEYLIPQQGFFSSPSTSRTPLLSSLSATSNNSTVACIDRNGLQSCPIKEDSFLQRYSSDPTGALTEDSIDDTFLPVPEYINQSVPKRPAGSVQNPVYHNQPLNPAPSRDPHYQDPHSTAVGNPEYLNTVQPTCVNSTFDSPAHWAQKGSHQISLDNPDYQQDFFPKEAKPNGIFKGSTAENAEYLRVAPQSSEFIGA
Chain of Tyrosine-protein kinase CSK (Homo sapiens) (P41240 2-450 limits assumed): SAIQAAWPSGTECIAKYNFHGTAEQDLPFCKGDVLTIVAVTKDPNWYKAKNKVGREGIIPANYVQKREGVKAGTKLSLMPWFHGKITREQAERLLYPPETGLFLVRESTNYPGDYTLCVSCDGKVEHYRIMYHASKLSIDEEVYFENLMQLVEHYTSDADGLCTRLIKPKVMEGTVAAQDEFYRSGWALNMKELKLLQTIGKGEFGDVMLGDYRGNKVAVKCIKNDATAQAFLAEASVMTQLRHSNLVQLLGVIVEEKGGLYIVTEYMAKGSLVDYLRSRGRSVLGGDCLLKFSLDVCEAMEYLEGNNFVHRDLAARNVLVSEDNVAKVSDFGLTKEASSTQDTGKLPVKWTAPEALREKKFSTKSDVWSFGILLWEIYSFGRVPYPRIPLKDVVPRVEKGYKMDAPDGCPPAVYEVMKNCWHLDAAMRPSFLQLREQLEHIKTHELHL
Chain of Epidermal growth factor receptor (Homo sapiens) (P00533 whole entry): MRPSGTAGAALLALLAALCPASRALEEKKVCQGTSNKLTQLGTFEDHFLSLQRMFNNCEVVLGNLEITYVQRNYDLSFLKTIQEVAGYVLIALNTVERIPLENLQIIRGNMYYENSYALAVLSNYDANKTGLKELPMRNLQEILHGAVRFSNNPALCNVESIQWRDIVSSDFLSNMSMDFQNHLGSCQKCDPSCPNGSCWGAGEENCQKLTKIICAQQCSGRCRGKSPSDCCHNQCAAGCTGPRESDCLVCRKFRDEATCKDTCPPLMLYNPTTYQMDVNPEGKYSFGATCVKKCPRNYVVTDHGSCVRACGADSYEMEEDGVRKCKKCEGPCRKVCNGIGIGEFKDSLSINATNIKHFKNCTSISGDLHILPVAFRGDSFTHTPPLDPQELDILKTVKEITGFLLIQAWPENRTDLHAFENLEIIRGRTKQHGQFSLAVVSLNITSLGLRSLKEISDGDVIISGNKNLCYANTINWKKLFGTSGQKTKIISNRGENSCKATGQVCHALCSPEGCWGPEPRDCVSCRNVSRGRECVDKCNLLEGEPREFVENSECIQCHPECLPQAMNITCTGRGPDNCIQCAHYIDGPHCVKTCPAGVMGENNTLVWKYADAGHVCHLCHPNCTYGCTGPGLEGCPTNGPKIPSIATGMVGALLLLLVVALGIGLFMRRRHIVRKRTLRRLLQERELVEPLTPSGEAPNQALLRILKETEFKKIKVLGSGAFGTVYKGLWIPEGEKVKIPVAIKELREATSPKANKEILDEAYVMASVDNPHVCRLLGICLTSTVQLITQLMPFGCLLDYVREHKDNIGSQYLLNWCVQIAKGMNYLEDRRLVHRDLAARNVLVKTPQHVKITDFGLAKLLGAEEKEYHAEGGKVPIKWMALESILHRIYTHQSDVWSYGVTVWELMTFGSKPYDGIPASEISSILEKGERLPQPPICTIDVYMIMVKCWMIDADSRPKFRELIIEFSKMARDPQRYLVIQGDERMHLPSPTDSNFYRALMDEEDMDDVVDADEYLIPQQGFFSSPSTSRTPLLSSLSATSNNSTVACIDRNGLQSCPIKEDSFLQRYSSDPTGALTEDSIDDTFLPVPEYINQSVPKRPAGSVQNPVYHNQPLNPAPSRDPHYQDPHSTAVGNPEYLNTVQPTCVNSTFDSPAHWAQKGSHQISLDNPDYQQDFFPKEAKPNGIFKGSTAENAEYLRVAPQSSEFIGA

Compound | inhibition [1] [%] | inhibition [2] [%] | inhibition [3] [%] | inhibition [4] [%] | inhibition [5] [%] | inhibition [6] [%] | inhibition [7] [%] | inhibition [8] [%] | inhibition [9] [%] | inhibition [10] [%]
CCCNc1cccc(-n2ncc3c(N/N=C/c4ccncc4)ncnc32)c1 | 12.1 | 1.93 | 7.68 | 3.46 | 33.5 | 14 | 71.8 | 2.74 | 31.4 | -0.43
COc1ccc(Nc2ncc(-c3ccccc3)o2)cc1OC | -1.08 | -0.12 | 5.66 | 1.83 | 5.16 | -1.38 | 2.96 | -1.19 | 0.83 | 0.72
CNC(=O)c1ncccc1Nc1nc(Nc2cc3c(cc2OC)CCCN3C(=O)CN(C)C)nc2[nH]ccc12 | 2.18 | 2.33 | 3.8 | 1.65 | 7.76 | 4.57 | 22.4 | 4.79 | 7.78 | 13.2
CC(C)c1ccc(-c2cc(-c3c[nH]nc3-c3ccccn3)ccn2)cc1 | -3.97 | 3.76 | 4.98 | 1.84 | 3.14 | 1.78 | 0.3 | 0.09 | -0.98 | -0.66
CCS(=O)(=O)c1ccc(OC)c(Nc2ncc(-c3cccc(F)c3)o2)c1 | 17.9 | 5.27 | 28.3 | 3.05 | 9.19 | 9.54 | 20.1 | 4.09 | 8.2 | 3.64
CN1CCC(n2cnc(-c3ccc(F)cc3)c2-c2ccnc(NCCO)n2)CC1 | 8.66 | 2.1 | 3.08 | 0.6 | 6.58 | 0.99 | 11 | 4.45 | 5.89 | 3.52
Cc1cc(O)cc(C)c1/C=C/c1cncc(C(N)=O)c1 | 25.5 | 2.69 | 9.65 | 6.97 | 11.2 | 3.98 | 18.9 | 3.84 | 5.76 | 1.27
c1ccc(-c2n[nH]cc2-c2ccnc(-c3ccc(OCCn4ccnc4)cc3)c2)nc1 | 1.94 | 0.36 | 1.9 | 0.25 | 5.66 | 1.97 | 24.5 | -0.83 | 5.84 | -1.24
O=C(O[C@H]1CN[C@H](C#Cc2cc3ncnc(Nc4ccc(OCc5cccc(F)c5)c(Cl)c4)c3s2)C1)N1CCOCC1 | 7.44 | 1 | 2.47 | 77.1 | 77.1 | 40.9 | 87 | 42.8 | 75.2 | 5.1
NS(=O)(=O)c1ccc(N/N=C2\C(=O)Nc3cccc(CCc4ccncc4)c32)cc1 | 0.36 | 1.26 | 1.42 | 4.28 | 6.81 | -0.53 | 3.04 | -0.31 | 0.15 | 0.27
CCOc1ccc2c(-c3ccnc(Nc4cc(OC)cc(C(F)(F)F)c4)n3)cnn2n1 | 0.11 | -0.19 | 1.4 | 2.81 | 5.28 | 2.28 | 3.23 | 1.52 | 2.39 | 0.36
COC(=O)Nc1nc2ccc(Oc3ccc(NC(=O)Nc4cc(C(F)(F)F)ccc4F)cc3)cc2s1 | 33.4 | 62.7 | 83.6 | 1.66 | 3.16 | -2.69 | 2.24 | -1.23 | 1.41 | 0.17
Fc1cccc(COc2ccc(Nc3ncncc3C#Cc3ccccc3)cc2Cl)c1 | 6.87 | 1.28 | 1.92 | 23.9 | 72.5 | 3.93 | 21.7 | 16.6 | 30.2 | 3.89
CN(C)CCNC(=O)Nc1ccc(N(C)c2ccnc(Nc3ccc(CS(C)(=O)=O)cc3)n2)cc1 | 1.47 | 0.92 | 9.89 | 1.32 | 3.79 | 3.58 | 3.5 | 2.9 | 2.38 | 3.69
O=C(O[C@H]1CN[C@H](C#Cc2cc3ncnc(Nc4ccc5c(ccn5Cc5cc(F)ccc5F)c4)c3s2)C1)N1CCOCC1 | 2.68 | 2.04 | 2.8 | 65.5 | 76.4 | 11.2 | 53.6 | 22.6 | 39 | 20
COc1ccccc1-c1cc(/C=C2\C(=O)Nc3ncc(Br)cc32)cc(Br)c1O | 3.65 | 2.75 | 10.6 | -0.76 | 2.08 | -0.74 | 0.61 | 2.99 | 4.29 | 1.88

Compound | inhibition [1] [%] | inhibition [2] [%] | inhibition [3] [%] | inhibition [4] [%] | inhibition [5] [%] | inhibition [6] [%] | inhibition [7] [%] | inhibition [8] [%] | inhibition [9] [%] | inhibition [10] [%]
O=C(Nc1n[nH]c2nnc(-c3cccnc3)cc12)C1CC1 | -1.56 | -0.82 | -1 | 0.34 | 1.5 | -2.25 | 2.57 | -1.02 | -0.99 | -0.29
COc1cccc(-n2ncc3c(N/N=C/c4ccc(C(=O)NCCN(C)C)cc4)ncnc32)c1 | 22 | 7.86 | 41 | 16.7 | 56.4 | 63.6 | 90.6 | 23 | 68.7 | 0.59
Cn1c(-c2nonc2N)nc2cnccc21 | -0.66 | 0.53 | 2.78 | 8.18 | 8.08 | 3.74 | 5.92 | 3.1 | 4.3 | 1.55
NS(=O)(=O)c1cccc(N/C=C2\C(=O)Nc3ccccc32)c1 | -0.23 | 4.35 | 6 | 5.8 | 9.72 | 2.03 | 3.12 | 2.12 | 2.32 | 2.62
O=C(O[C@H]1CN[C@H](C#Cc2cc3ncnc(Nc4ccc5c(cnn5Cc5ccccc5)c4)c3s2)C1)N1CCOCC1 | 4.15 | 0.56 | 0.22 | 72.3 | 83.3 | 14.2 | 56.2 | 25.9 | 44.2 | 0.87
CC1=C(C(=O)Nc2ccc3[nH]nc(C)c3c2)C(c2ccc(C(F)(F)F)cc2)CC(=O)N1 (stereo not given) | 5.65 | 3.33 | 1.65 | 2.76 | 5.52 | 4.19 | 1.96 | 1.79 | 1.92 | 2.05
COc1cc(N2CCN(C(C)C)CC2)ccc1Nc1nc(Nc2cccc(F)c2C(=O)O)c2cc[nH]c2n1 | 7.02 | 1.68 | 1.98 | 0.15 | 3.33 | 4.84 | 12.6 | 4.97 | 5.54 | 6.09
COc1cccc(Nc2nccc(-c3cnn4ncccc34)n2)c1 | 11.8 | 0.85 | 4.16 | -2.03 | 5.8 | 2.1 | 9.34 | 1.66 | 3.56 | 1.52
CS(=O)(=O)Nc1ccc(-c2ccc3c(NC(=O)C4CC4)n[nH]c3c2)cc1 | 0.41 | 1.42 | 0.51 | -0.2 | 2.27 | 2.52 | -0.4 | 2.28 | -2.37 | 2.21
FC(F)(F)CNc1nccc(-c2cnn3ncccc23)n1 | 0.56 | 1.12 | 0.22 | 1.39 | 6.21 | 2.83 | 0.26 | 0.58 | 0.31 | -0.49
CNC(=O)c1sc(-n2cnc3cc(OC)c(OC)cc32)cc1OCc1ccccc1C(F)(F)F | 7.18 | 2.3 | 2.7 | -0.83 | 2.09 | 0.74 | -0.13 | 1.16 | 1.23 | 0.64
Cc1nnc(-c2cccc(-c3ccc(C(=O)NCC4CC4)cc3)c2)o1 | 7.37 | 2.21 | 3.42 | 1.17 | 3.25 | 2.9 | 6.91 | 3.75 | 5.65 | 3.93
CC1=C(C(=O)Nc2ccc3[nH]ncc3c2)C(c2ccc(F)cc2)N=C(c2ccc(C(F)(F)F)nc2)N1 (stereo not given) | 6.65 | 1.54 | 6.22 | 3.43 | 7.73 | 4.85 | 6.69 | 2.32 | 2.72 | 0.14
COC(=O)Nc1nc2cc(Oc3ccc(NC(=O)Nc4ccccc4)cc3)ccc2[nH]1 | 1.41 | 77.2 | 81.4 | 0.9 | -0.33 | 0.78 | 4.35 | 1.19 | 1.08 | -1.39
CN(c1ccc(NC(=O)NCCN2CCOCC2)cc1)c1ccnc(Nc2ccc(CS(C)(=O)=O)cc2)n1 | 13.1 | 24.3 | 76 | -0.15 | 1.28 | 3.77 | 6.75 | 2.81 | 3.82 | 2.04
